Data taken from PubChem BioAssay (NCATS).
Unmarked numbers belong to inactive results. The call rests on the fitted dose curve; in most records, active means well fitted curve in the direction sought with a large enough effect; inconclusive means small, poorly fitted or top-dose-only effect, or another doubt; inactive means no such curve, though single readings can be large; an effect the other way counts as inactive or inconclusive. Results filed as inconclusive are left out.

Test: MultiTox-Fluor Cytotoxicity Assay - LYMP1-002 - Dead Cells (AID 960);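 further: cells exposed to compound for 16 h at 37 °C; 0% = DMSO and 100% = tetraoctylammonium bromide; nearly all actives have a fitted effect of over 60% in size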
Conditions: LYMP1-002 lymphoblastoid cells, dead-cell protease fluorescence; series mostly up to 46.1 µM; cytotoxicity (dead cells): at the top concentration
Summary of the method: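 Concentration-dependent increases in membrane-leaked protease activity are quantified in LYMP1-002 cells after 16 hr treatment; values are normalized against DMSO and tetraoctylammonium bromide (15 uM) controls and AC50 derived by Hill modeling.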
For `CCCCCCc1ccc(-c2ccc(C#N)cc2)cc1`, the “cytotoxicity (dead cells)” value was 12.3%. For `Nc1cnn([C@@H]2O[C@H](CO)[C@@H](O)[C@H]2O)c(=O)n1`, the “cytotoxicity (dead cells)” value was 2.69%. For `CCCCCCCCOc1ccc(C(=O)O)cc1`, the “cytotoxicity (dead cells)” value was 12.9%. With `CCCCNCC` the “cytotoxicity (dead cells)” value was -21%. With `O=c1[nH]ncc2ccccc12` the “cytotoxicity (dead cells)” value was 39.8%. With `c1ccc(COCc2ccccc2)cc1` the “cytotoxicity (dead cells)” value was 9.8%. With `O=[N+]([O-])c1cccc(I)c1` the “cytotoxicity (dead cells)” value was -2.38%. In the case of `Nc1ccc2c(c1)C(=O)c1ccccc1C2=O`, the “cytotoxicity (dead cells)” value is reported as 4.18%. With `c1ccc2c(c1)ccc1ccccc12` the “cytotoxicity (dead cells)” value was 25.6%. For `Nc1ccc(N=Nc2ccccc2)c(N)c1`, the “cytotoxicity (dead cells)” value was 9.65%. In the case of `Cc1ccc(C(=O)O)cc1[N+](=O)[O-]`, the “cytotoxicity (dead cells)” value is reported as 21.1%. With `COc1ccc([N+](=O)[O-])cc1N` the “cytotoxicity (dead cells)” value was 32.9%. In the case of `OCC(CO)(CBr)CBr`, the “cytotoxicity (dead cells)” value is reported as -19.6%. In the case of `Nc1cc(C(=O)O)c(O)c(S(=O)(=O)O)c1`, the “cytotoxicity (dead cells)” value is reported as 17.6%. For `Oc1ccc2c(c1)OCO2`, the “cytotoxicity (dead cells)” value was 7.05%. For `c1ccncc1`, the “cytotoxicity (dead cells)” value was -13.2%. In the case of `CC(=O)OC1CC(C)OC(C)O1` (stereo not drawn), the “cytotoxicity (dead cells)” value is reported as 10.5%. For `C/C=C/C=C/C=O`, the “cytotoxicity (dead cells)” value was 18.8%. For `c1c[nH]cn1`, the “cytotoxicity (dead cells)” value was -9.02%. With `c1ccc(SCCSc2ccccc2)cc1` the “cytotoxicity (dead cells)” value was 7.84%. In the case of `O=C(O)/C=C/c1ccc(/C=C/C(=O)O)cc1`, the “cytotoxicity (dead cells)” value is reported as 1.52%. In the case of `CCCCOC(=O)COc1ccc(Cl)cc1Cl`, the “cytotoxicity (dead cells)” value is reported as 5.08%. In the case of `CC(=O)OC(C(=O)c1ccccc1)c1ccccc1` (stereo not drawn), the “cytotoxicity (dead cells)” value is reported as 27.4%. With `CC(=O)Nc1cccc(C)c1` the “cytotoxicity (dead cells)” value was 13.3%. With `COc1ccc(C)cc1N` the “cytotoxicity (dead cells)” value was -16.3%. For `CCc1ccc(C(c2ccc(CC)cc2)C(Cl)Cl)cc1`, the “cytotoxicity (dead cells)” value was 47.2%. For `O=[N+]([O-])c1ccccc1Nc1ccccc1`, the “cytotoxicity (dead cells)” value was 10.8%. With `C=CC1CO1` (stereo not drawn) the “cytotoxicity (dead cells)” value was -17.1%. For `COc1cc(-c2ccc(N=C=O)c(OC)c2)ccc1N=C=O`, the “cytotoxicity (dead cells)” value was -16.3%. In the case of `CCOC(=O)C1OC1c1ccccc1` (stereo not drawn), the “cytotoxicity (dead cells)” value is reported as 8.38%.

Test: MultiTox-Fluor Cytotoxicity Assay - LYMP1-003 - Dead Cells (AID 961);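 further: cells exposed to compound for 16 h at 37 °C; 0% = DMSO and 100% = tetraoctylammonium bromide; nearly all actives have a fitted effect of over 70% in size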
Conditions: LYMP1-003 lymphoblastoid cells, dead-cell protease fluorescence; series mostly up to 92.2 µM; cytotoxicity (dead cells): at the top concentration
Summary of the method: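 Acute toxicity is scored as increased dead-cell protease activity in human lymphoblastoid LYMP1-003 cells after 16 h compound exposure in complete culture medium. Activity is normalized to DMSO basal and 15 uM tetraoctylammonium bromide as full response.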
In the case of `CCCCCCc1ccc(-c2ccc(C#N)cc2)cc1`, the “cytotoxicity (dead cells)” value is reported as -6.24%. With `Nc1cnn([C@@H]2O[C@H](CO)[C@@H](O)[C@H]2O)c(=O)n1` the “cytotoxicity (dead cells)” value was -4.06%. In the case of `CCCCCCCCOc1ccc(C(=O)O)cc1`, the “cytotoxicity (dead cells)” value is reported as -1.9%. For `Oc1c(Cl)cc(Cl)c(Cl)c1Cl`, the “cytotoxicity (dead cells)” value was -6.36%. With `CC(C)OCC1CO1` (stereo not drawn) the “cytotoxicity (dead cells)” value was -24.9%. With `C/C(Cl)=C/CCl` the “cytotoxicity (dead cells)” value was -8.57%. For `CCCCNCC`, the “cytotoxicity (dead cells)” value was 7.46%. With `O=c1[nH]ncc2ccccc12` the “cytotoxicity (dead cells)” value was -12.1%. For `c1ccc(COCc2ccccc2)cc1`, the “cytotoxicity (dead cells)” value was -7.23%. For `O=[N+]([O-])c1cccc(I)c1`, the “cytotoxicity (dead cells)” value was -4.39%. In the case of `Nc1ccc2c(c1)C(=O)c1ccccc1C2=O`, the “cytotoxicity (dead cells)” value is reported as 5.39%. With `c1ccc2c(c1)ccc1ccccc12` the “cytotoxicity (dead cells)” value was -2.99%. For `Nc1ccc(N=Nc2ccccc2)c(N)c1`, the “cytotoxicity (dead cells)” value was -9.5%. In the case of `Cc1ccc(C(=O)O)cc1[N+](=O)[O-]`, the “cytotoxicity (dead cells)” value is reported as 2.09%. For `COc1ccc([N+](=O)[O-])cc1N`, the “cytotoxicity (dead cells)” value was -10.3%. In the case of `OCC(CO)(CBr)CBr`, the “cytotoxicity (dead cells)” value is reported as -5.3%. For `Nc1cc(C(=O)O)c(O)c(S(=O)(=O)O)c1`, the “cytotoxicity (dead cells)” value was -9.6%. For `Oc1ccc2c(c1)OCO2`, the “cytotoxicity (dead cells)” value was -9.86%. For `c1ccncc1`, the “cytotoxicity (dead cells)” value was -0.812%. In the case of `CC(=O)OC1CC(C)OC(C)O1` (stereo not drawn), the “cytotoxicity (dead cells)” value is reported as -6.77%. For `O=C(OCc1ccccc1)c1ccccc1O`, the “cytotoxicity (dead cells)” value was -7.85%. In the case of `CCN(CC)c1ccc2c(C)cc(=O)oc2c1`, the “cytotoxicity (dead cells)” value is reported as 3.69%. With `c1c[nH]cn1` the “cytotoxicity (dead cells)” value was -12%. In the case of `c1ccc(SCCSc2ccccc2)cc1`, the “cytotoxicity (dead cells)” value is reported as 1.71%. In the case of `O=C(O)/C=C/c1ccc(/C=C/C(=O)O)cc1`, the “cytotoxicity (dead cells)” value is reported as -19.2%. In the case of `CCCCOC(=O)COc1ccc(Cl)cc1Cl`, the “cytotoxicity (dead cells)” value is reported as 4.46%. With `CC(=O)OC(C(=O)c1ccccc1)c1ccccc1` (stereo not drawn) the “cytotoxicity (dead cells)” value was -14.7%. In the case of `CCCCCCN`, the “cytotoxicity (dead cells)” value is reported as -25.1%. In the case of `CC(=O)Nc1cccc(C)c1`, the “cytotoxicity (dead cells)” value is reported as 4.24%. For `CCC(Cl)CC(Cl)C(Cl)C(Cl)C(Cl)C(C)Cl` (stereo not drawn), the “cytotoxicity (dead cells)” value was 12%. For `COc1ccc(C)cc1N`, the “cytotoxicity (dead cells)” value was -16%. In the case of `CCc1ccc(C(c2ccc(CC)cc2)C(Cl)Cl)cc1`, the “cytotoxicity (dead cells)” value is reported as 9.66%. In the case of `C[C@@H]1CC2(OC(O)[C@]3(C)O[C@H]23)O[C@H]2C[C@@]3(C)[C@@H]4CC[C@H]5C(C)(C)C(O[C@@H]6OC[C@@H](O)[C@H](O)[C@H]6O)CC[C@@]56C[C@@]46CC[C@]3(C)[C@@H]12` (stereo partly drawn), the “cytotoxicity (dead cells)” value is reported as 17.5%. In the case of `O=[N+]([O-])c1ccccc1Nc1ccccc1`, the “cytotoxicity (dead cells)” value is reported as -10.8%. With `C=CC1CO1` (stereo not drawn) the “cytotoxicity (dead cells)” value was -12.1%. In the case of `COc1cc(-c2ccc(N=C=O)c(OC)c2)ccc1N=C=O`, the “cytotoxicity (dead cells)” value is reported as 0.404%. For `CCOC(=O)C1OC1c1ccccc1` (stereo not drawn), the “cytotoxicity (dead cells)” value was 1.34%. With `COc1ccc(C(=O)Nc2ccccc2)cc1[N+](=O)[O-]` the “cytotoxicity (dead cells)” value was -4.89%.

Test: MultiTox-Fluor Cytotoxicity Assay - LYMP1-003 - Live Cells (AID 962);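 further: cells exposed to compound for 16 hours at 37 °C; 0% = DMSO only and full loss = 92 µM tetraoctylammonium bromide; cytotoxic hits lower the live-cell protease signal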
Conditions: LYMP1-003 lymphoblastoid cells, MultiTox-Fluor live-cell protease fluorescence; series mostly up to 92.2 µM; activity change, negative = fewer live cells: at the top concentration
Summary of the method: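 Human lymphoblastoid line LYMP1-003 in complete culture medium, treated 16 hr with titrated compounds. Viable cells quantified via cell-permeant GF-AFC substrate fluorescence; AC50 derived by Hill fitting.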
In the case of `CCCCCCc1ccc(-c2ccc(C#N)cc2)cc1`, the “activity change, negative = fewer live cells” value (shortened to “activity change”) is reported as -1.63%. With `Nc1cnn([C@@H]2O[C@H](CO)[C@@H](O)[C@H]2O)c(=O)n1` the “activity change” value was -6.61%. For `CCCCCCCCOc1ccc(C(=O)O)cc1`, the “activity change” value was -9.56%. In the case of `CC(C)OCC1CO1` (stereo not drawn), the “activity change” value is reported as -17.3%. In the case of `C/C(Cl)=C/CCl`, the “activity change” value is reported as -7.43%. In the case of `CCCCNCC`, the “activity change” value is reported as -5.08%. With `O=c1[nH]ncc2ccccc12` the “activity change” value was -5.99%. With `c1ccc(COCc2ccccc2)cc1` the “activity change” value was -6.57%. With `Nc1ccc2c(c1)C(=O)c1ccccc1C2=O` the “activity change” value was -9.8%. With `c1ccc2c(c1)ccc1ccccc12` the “activity change” value was -11.9%. With `Nc1ccc(N=Nc2ccccc2)c(N)c1` the “activity change” value was -24.6%. For `COc1ccc([N+](=O)[O-])cc1N`, the “activity change” value was -6.54%. With `OCC(CO)(CBr)CBr` the “activity change” value was -4.15%. With `c1ccncc1` the “activity change” value was -2.92%. With `CC(=O)OC1CC(C)OC(C)O1` (stereo not drawn) the “activity change” value was -1.18%. In the case of `O=C(OCc1ccccc1)c1ccccc1O`, the “activity change” value is reported as -4.85%. For `C/C=C/C=C/C=O`, the “activity change” value was -21.3%. For `CCN(CC)c1ccc2c(C)cc(=O)oc2c1`, the “activity change” value was -3.5%. In the case of `c1c[nH]cn1`, the “activity change” value is reported as -3.29%. For `c1ccc(SCCSc2ccccc2)cc1`, the “activity change” value was -2.25%. For `O=C(O)/C=C/c1ccc(/C=C/C(=O)O)cc1`, the “activity change” value was -4.26%. With `CC(=O)Nc1cccc(C)c1` the “activity change” value was -2.05%. In the case of `CCC(Cl)CC(Cl)C(Cl)C(Cl)C(Cl)C(C)Cl` (stereo not drawn), the “activity change” value is reported as 0.0161%. In the case of `C[C@@H]1CC2(OC(O)[C@]3(C)O[C@H]23)O[C@H]2C[C@@]3(C)[C@@H]4CC[C@H]5C(C)(C)C(O[C@@H]6OC[C@@H](O)[C@H](O)[C@H]6O)CC[C@@]56C[C@@]46CC[C@]3(C)[C@@H]12` (stereo partly drawn), the “activity change” value is reported as -7.69%. In the case of `O=[N+]([O-])c1ccccc1Nc1ccccc1`, the “activity change” value is reported as -9.72%.
